Source: PubChem BioAssay (The Scripps Research Institute Molecular Screening Center)
LYPLA2 counter: blocks human lysophospholipase 2, a PME1 counter-screen | recombinant LYPLA2, FP-Rh probe fluorescence polarization | hit rate 0.38% among 320,000 | O95372 | inhibition, % at 5.9 µM;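 active = inhibition above the screen-wide mean plus 3 SD, limit set per campaign, cut at about 26% in these data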;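 note: 0% = LYPLA2 with DMSO and 100% = wells lacking LYPLA2 enzyme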
PAD4 inh: PAD4 (human) enzyme inhibition; recombinant PAD4, RCA probe fluorescence polarization; hit rate 0.41% among 330,000; inhibition, % at 6.36 µM; AID 485272;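 active = percent inhibition above a cutoff equal to the mean of all tested compounds plus 3 SD, cut at about 15% in these data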;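 note: 0% = PAD4 with RCA probe and DMSO and 100% = probe without PAD4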
PME-1 inh: PME-1 (human) inhibition; Q9Y570; recombinant PME-1, FP-Rh probe fluorescence polarization; inhibition, % at 5.9 µM; hit rate 0.53% among 320,000; AID 2130;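 active = inhibition above the campaign mean of all compounds plus 3 SD, cut at about 26% in these data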;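 note: competitive labeling of PME-1 active site by serine hydrolase directed probe; 0% = PME-1 with DMSO and 100% = wells lacking PME-1 enzyme; inhibitors block probe labeling so polarization falls and inhibition rises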
Target sequence (Q9Y570 whole entry, looked up): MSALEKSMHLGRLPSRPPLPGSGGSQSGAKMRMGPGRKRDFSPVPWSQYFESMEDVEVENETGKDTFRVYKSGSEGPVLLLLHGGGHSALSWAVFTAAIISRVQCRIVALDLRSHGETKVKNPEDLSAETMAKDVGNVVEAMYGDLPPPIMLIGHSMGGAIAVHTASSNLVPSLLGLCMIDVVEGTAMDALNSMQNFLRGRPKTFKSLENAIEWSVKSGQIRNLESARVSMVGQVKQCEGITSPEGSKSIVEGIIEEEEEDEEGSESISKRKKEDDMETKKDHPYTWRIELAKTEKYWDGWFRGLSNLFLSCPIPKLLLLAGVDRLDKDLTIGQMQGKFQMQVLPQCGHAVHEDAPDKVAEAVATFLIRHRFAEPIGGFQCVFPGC
GSTO1 counter: blocks human GSTO1 in RBBP9 counter-screen; P78417; hit rate 1.1% among 300,000; inhibition, % at 5.96 µM; recombinant GSTO1, activity-based probe fluorescence polarization;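 active = inhibition above the campaign mean inhibition plus 3 SD, cut at about 35% in these data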;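 note: 0% = GSTO1-1 with DMSO and 100% = wells lacking GSTO1-1 enzyme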
Fam108B inh: blocks mouse Fam108B hydrolase in RBBP9 counter-screen; recombinant Fam108B, FP-Rh probe fluorescence polarization; inhibition, % at 9.51 µM; hit rate 0.33% among 300,000; AID 1947;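 active = inhibition above the screen mean inhibition plus 3 SD, computed separately per campaign, cut at about 18% in these data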;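 note: inhibitors lower polarization as less probe binds the enzyme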
LYPLA1 counter: LYPLA1 (human) inhibition in PME1 counter-screen; inhibition, % at 5.9 µM; O75608; recombinant LYPLA1, FP-Rh probe fluorescence polarization; hit rate 0.16% among 320,000;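 active = inhibition above the mean of all tested compounds plus 3 SD, set per campaign, cut at about 14% in these data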;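 note: inhibitors block serine hydrolase probe labeling of LYPLA1 so polarization falls; 0% = enzyme with DMSO and 100% = wells lacking LYPLA1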
PAD4 FP conf: PAD4 (human) inhibition, confirmed; shares compounds with PAD4 inh; recombinant PAD4, RCA probe fluorescence polarization; inhibition, % at 6.36 µM; hit rate 28% among 1,200; AID 488796;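 active = mean inhibition across replicates above the hit cutoff set by the earlier primary screen, cut at about 15% in these data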;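 note: inhibitors block active-site labeling by the probe so polarization falls; 0% = PAD4 with probe and DMSO and 100% = probe without PAD4 enzyme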
Numbers without * were called inactive; x = not tested or not shown. This is a sample that favours compounds with a hit; in the whole collection about 1.8% have one here.

SMILES	LYPLA2 counter	PAD4 inh	PME-1 inh	GSTO1 counter	Fam108B inh	LYPLA1 counter	PAD4 FP conf
CCCCCC1=NN2C(=O)CC(=O)N=C2S1	2	1	-4	3	4	0	x
Cc1ccccc1NC(=O)CSc1nnc(-c2ccco2)n1N	-7	-7	-6	-14	-6	-1	x
COc1ccc(S(=O)(=O)N2CCN(C(=O)c3ccc4ccccc4n3)CC2)cc1	-5	3	6	x	x	0	x
COc1ccc(C(=O)Nc2nc3ccccc3s2)c(OC)c1	-6	22*	-50	-14	-9	-9	55*
CCN(CC(=O)Nc1ccc(OC)cc1)C(=O)CSCc1c(C)noc1C	-1	0	0	x	x	-2	x
Cc1ccc2c(c1)sc(C)[n+]2CCCS(=O)(=O)[O-]	-11	18*	-8	-10	-6	-1	11
Cc1ccc(/C=N/Nc2nncn2N)cc1	2	46*	5	16	3	-1	1
CCSc1c([N+](=O)[O-])c(=O)n(-c2ccccc2)c2ccccc12	1	23*	2	-8	1	1	21*
CNc1ccc(Br)cc(C(=O)/C=C/c2ccc(OC)cc2)c1=O	-2	-4	13	28	10	1	x
CN(Cc1ccccc1)C(=O)c1ccc(NC(=O)Cc2cccc(NC(=O)C3CCN(C(=O)C4CCCCC4)CC3)c2)cc1	-12	1	-11	x	x	-7	x
CCOc1ccc2nc(NC(=O)c3ccco3)sc2c1	-4	17*	-12	2	0	-3	13
Nc1nc2cc(S(=O)(=O)NC3=NCCCCC3)ccc2s1	-1	28*	3	9	5	3	25*
Cc1nc[nH]c(=O)c1Br	0	-3	2	0	-1	2	x
COc1ccc(C2C(C#N)=C(N)Oc3c2c(C)nn3-c2ccccc2)cc1Cn1nc(C)c([N+](=O)[O-])c1C (stereo not given)	5	42*	5	26	5	1	8
COc1ccc(-c2cc(C(=O)NCCN3CCOCC3)c3ccccc3n2)c(OC)c1	1	17*	-2	14	1	1	-1
COc1cc(NC2c3ccccc3C(=O)N2Cc2ccccc2Cl)cc(OC)c1 (stereo not given)	1	58*	-3	2	6	1	16*
CCc1cccc(NC(=O)C(NC(=O)C2CCCCC2)C(C)C)c1 (stereo not given)	-2	-1	-2	9	-1	-3	x
CC(C)OC(=O)CSc1nnc(-c2cnccn2)n1Cc1ccco1	-2	3	0	0	1	0	x
Cc1ccc(C(C)C)c(OCC(=O)NNC(=O)C(C(C)C)N2C(=O)c3ccccc3C2=O)c1 (stereo not given)	0	-1	0	0	-1	0	x
CCOC(=O)c1c(NC(=O)CN2C(=O)NC3(CCCCCC3)C2=O)sc(C)c1-c1ccc(C)cc1	-6	-4	-1	0	-9	-3	x
CN(c1ccc(C(=O)NCC2CCCO2)cc1)S(C)(=O)=O (stereo not given)	0	15*	1	4	-1	2	2
CCOc1cc(/C=N/Nc2nnc(C)n2N)ccc1O	8	50*	-1	37*	16	1	0
Cc1nc2ccccc2c(=O)n1/N=C/c1cc(Br)ccc1O	-7	2	-3	7	4	-4	x
Cc1ccnc(NC(=O)c2cc3cc(F)ccc3s2)c1	-6	17*	-10	-8	-9	-4	25*
C=CCOc1ccc(C2OC34CCCCC3C(C#N)(C#N)C2(C#N)C(=N)O4)cc1 (stereo not given)	12	15*	10	16	9	7	2
CCC(COC)Oc1cc(NCc2ccccc2)c2ncn(C(C)C)c2c1 (stereo not given)	4	24*	18	x	x	0	-5
Clc1cccc(-c2ccc(C=Nc3ccc(N4CCOCC4)cc3)o2)c1	10	19*	5	8	4	5	5
CC(=O)N(c1ccc(Cl)cc1)c1cn(C(C)=O)c2ccccc12	-3	0	1	-2	3	-4	x
O=C(O)c1cccc(S(=O)(=O)Nc2ccc3oc(=O)sc3c2)c1	-5	36*	0	16	6	-2	13
